# High-throughput results from PubChem BioAssay.
# 12-hLO inh: 12-hLO (ALOX12) enzyme inhibition. 0.12% of 150,000 active. Potency, µM (titrated, usually from 57.1 µM), for inactives: at the highest dose activity change, negative = inhibition, usual class: inhibitors. purified 12-hLO, xylenol orange hydroperoxide absorbance; also: potency is read from the fitted curve at half-maximal effect; nearly all actives have a fitted effect of over 55% in size
# Target sequence (P18054 whole entry, looked up): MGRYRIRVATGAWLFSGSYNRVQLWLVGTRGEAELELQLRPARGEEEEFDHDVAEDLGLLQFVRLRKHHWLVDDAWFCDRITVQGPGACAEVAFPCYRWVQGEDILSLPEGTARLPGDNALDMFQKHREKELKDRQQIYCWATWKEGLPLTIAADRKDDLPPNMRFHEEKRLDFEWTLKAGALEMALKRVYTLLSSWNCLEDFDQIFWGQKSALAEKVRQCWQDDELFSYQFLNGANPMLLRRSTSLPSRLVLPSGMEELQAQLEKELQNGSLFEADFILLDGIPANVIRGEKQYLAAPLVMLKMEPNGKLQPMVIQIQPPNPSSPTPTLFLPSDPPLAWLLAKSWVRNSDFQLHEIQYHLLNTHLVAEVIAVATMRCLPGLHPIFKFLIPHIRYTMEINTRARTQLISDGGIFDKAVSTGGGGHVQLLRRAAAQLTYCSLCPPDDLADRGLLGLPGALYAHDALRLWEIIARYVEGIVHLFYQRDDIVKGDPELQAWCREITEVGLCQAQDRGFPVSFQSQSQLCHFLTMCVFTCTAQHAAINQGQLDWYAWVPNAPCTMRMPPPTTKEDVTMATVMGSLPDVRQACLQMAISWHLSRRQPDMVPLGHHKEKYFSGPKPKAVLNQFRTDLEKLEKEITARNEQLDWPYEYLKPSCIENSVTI
#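 Hydroperoxide output read as Fe(III)-xylenol orange absorbance, 573-to-405 nm ratio, after 30 min reaction with 40 uM arachidonic acid. Enzyme: 150 nM purified human 12hLO, 15 min compound preincubation; 25 mM Hepes pH 7.0, room temperature.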
# IMPase Li inh: IMPase inhibition in cells with lithium potentiation; CHO-M1 cells, IP1 TR-FRET (IP-One), carbachol + lithium; Potency, µM (highest dose often 59.4 µM), inactives show top-dose activity, negative = IMPase inhibition, hits mostly inhibitors; 0.35% of 210,000 active;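 also: IP1 builds up when IMPase is blocked and the TR-FRET signal falls; potency is read from the fitted curve at half-maximal effect; plate controls were basal vehicle for no effect and high inhibitor control for full effect; nearly all actives have a fitted effect of over 50% in size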
#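 CHO cells stably expressing M1 receptor (2000/well) were cultured 16–30 h, then exposed to compounds with a small lithium addition for 30 min at 37C. IP1 was measured by TR-FRET competition; AC50 from Hill fits.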
# 15-hLO-2 inh: inhibitors of human 15-lipoxygenase 2 (ALOX15B); purified 15hLO-2, xylenol orange hydroperoxide absorbance; O15296; 0.56% of 110,000 active; Potency, µM (series often up to 57.1 µM), without a hit: at the top dose activity change, negative = inhibition, usual class: inhibitors; also: potency is read from the fitted curve at half-maximal effect; nearly all actives have a fitted effect of over 60% in size
#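 Purified human 15hLO-2 (50 nM final) preincubated with compounds 15 min at room temperature in 25 mM Hepes pH 7.5, 0.01% Triton X-100, then 45 uM arachidonic acid added for 90 min; hydroperoxide detected via ferrous/xylenol orange, 573/405 nm absorbance ratio.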
# IMPase cell inh: IMPase inhibition in cells. P97697. CHO-M1 cells, IP1 accumulation, HTRF TR-FRET ratio. inhibition (IP1 accumulation), % at 46.1 µM. 120,000 tested, under 10 active. AID 901; active = well fitted curve in the direction sought with a large enough effect in the signal ratio, not every such curve was filed as active; inconclusive = small, poorly fitted or top-dose-only effect, or a change in a side signal; inactive = no such curve, though single readings can be large or run the other way; the % refers to the signal ratio;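 also: cells stimulated with carbachol in lithium chloride buffer; plate controls were DMSO basal wells for no effect and reference inhibitor wells for full effect; higher means more IMPase inhibition seen as more IP1 and lower FRET ratio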
#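 Elevated IP1 in lysates lowers TR-FRET signal (665/620 ratio and 620 channel reported). Cells were CHO-M1, given carbachol (50 uM as added) plus 50mM LiCl, pH 7.4, 30 min, 37C; compounds titrated up to 46 uM; AC50 by Hill equation.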
# PNC assembly inh: perinucleolar compartment assembly inhibition | PC3M PTB-GFP, PNC prevalence imaging, 16 h; active compounds read low | activity change (PNC), negative = inhibition, % at 10 µM | 3.1% of 140,000 active;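 active = readout at or below -70, meaning at least 70% loss of cells showing the perinucleolar compartment, a nuclear body marking cancer cells; inconclusive = readout between -30 and a set limit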;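 also: plate controls were DMSO wells for no effect and camptothecin positive control wells for full effect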
#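 PC3M cells stably expressing PTB-GFP, 750–1000 cells/well, treated 16 h at 37 °C with compound (23 nl of library stock), in duplicate. After paraformaldehyde fixation and Hoechst stain, imaged at 20x; PNC prevalence scored by image analysis.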
# An asterisk follows results filed as active; ? = inconclusive; . = no result shown; [ ] = another dose, or the depositor's remark. This is one part of a sample in which hits are shown more often than they occur. Unless noted, calls follow the shape of the dose curve; as a rule, active = well fitted curve in the direction sought with a large enough effect; inconclusive = small, poorly fitted or top-dose-only effect, or another doubt; inactive = no such curve, though single readings can be large; an effect the other way counts as inactive or inconclusive. Unless noted, % is scaled to controls: 0 for no effect and ±100 for the full control effect.
SMILES,12-hLO inh,IMPase Li inh,15-hLO-2 inh,IMPase cell inh,PNC assembly inh
COC(=O)C1=C(N)Oc2cc(C)n(Cc3cccnc3)c(=O)c2C1c1ccc(OC)c(OC)c1OC (stereo not given),-3%,29%[38.3 µM],7%[11.4 µM],-4[1.84 µM],?
Br/C(=N\Nc1nn[nH]n1)c1ccncc1,0%[11.4 µM],-1%,-3%[11.4 µM],.,.
Nc1ncnc2c1c(I)cn2C1OC(CO)C(O)C1O (stereo not given),-1%,-7%,2%,.,.
CN1CCN(c2ccc(S(=O)(=O)N3CCCCC3)cn2)CC1,8%,30%[38.3 µM],8%,2,-83*
CC1(C)OC[C@@H]2O[C@H](n3cnc4c(N)nc(Cl)nc43)[C@@H](OS(C)(=O)=O)[C@@H]2O1,4%[11.4 µM],-6%,0%[11.4 µM],.,.
CCOC(=O)c1ccc(NC(=O)c2ccc(-c3cccc(Cl)c3C)o2)cc1,.,.,.,-7,.
COCCn1nnnc1CN1CCOCC1,6%,-18%[38.3 µM],-7%,0[9.22 µM],-11
Cc1ccc2c(CC(=O)OCc3csc(C)n3)coc2c1,-5%,4%,.,-1,-100*
COc1ccc(N(C(=O)CNC(=O)c2ccco2)C(C(=O)NC2CCCCC2)c2ccco2)cc1 (stereo not given),-2%,9%[38.3 µM],-6%,-4,-127*
COc1ccc(CCN(C)CCCC(C#N)(c2cc(OC)c(OC)c(OC)c2)C(C)C)cc1OC (stereo not given),-4%,12%,.,.,-115*
N#Cc1nc(-c2cccs2)oc1N1CCOCC1,-2%,11µM*,-1%,-14,?
Cn1c(O)c(N=N/C(=N/c2ccccn2)c2ccccn2)c2cc(Br)ccc21,-11%,.,.,.,.
COc1ccc(C(=O)NC2CCCCCC2)cc1S(=O)(=O)N1CCCc2ccccc21,1%,10%[38.3 µM],0%,-1,13
COc1cccc2c1C(=O)c1c(O)c3c(c(O)c1C2=O)C[C@@](O)(C(=O)CO)C[C@@H]3O[C@H]1C[C@H](N)[C@H](O)[C@H](C)O1,-3%,36%,21%,.,-115*
c1cn(CCCNc2ncnc3nc[nH]c23)cn1,-2%,24%[38.3 µM],13%,-2,-112*
CC(CCc1ccccc1)NC(=O)c1ccc(NC(=O)c2cccc(Br)c2)cc1 (stereo not given),-7%,-16%,.,.,-113*
Cc1cc(C(F)(F)F)n(-c2nc(C(=O)N/N=C/c3ccc(F)cc3)cs2)n1,5%,7%[38.3 µM],.,3,-106*
Cc1nc(-c2ccccc2)cc(N2CCCC2)n1,3%,16%[38.3 µM],4%,17,-8
Cc1cc(C2N=C(N)Nc3nc4ccccc4n32)c(C)n1-c1ccccc1Cl (stereo not given),-7%,0%[38.3 µM],31%,14,-99*
CC12CCC(c3nnc(SCc4ccc(Cl)cc4)nc31)C2(C)C (stereo not given),-2%,14%,.,-6,1
CCOc1ccc2nc(-c3cc(NC(C)=O)ccc3O)sc2c1,.,10µM*,.,.,.
COC1C=CO[C@@]2(C)Oc3c(C)c(O)c4c(O)c(c(C=NN5CCN(C)CC5)c(O)c4c3C2=O)NC(=O)/C(C)=C\C=CC(C)C(O)[C@@H](C)C(O)C(C)[C@H](OC(C)=O)C1C (stereo not given in full),-26%,11%,20µM*,.,.
Cn1c2c(c(=O)n(C)c1=O)C(C(F)(F)F)(C(F)(F)F)N=C(C1CCCCC1)N2,-2%,1%,.,.,-93*
O=C(COC(=O)C1(c2ccc(F)cc2)CCCC1)N1CCc2ccccc21,1%,6%,.,.,-109*
CCn1nc(C(=O)Nc2nc3ccccc3[nH]2)c2ccccc2c1=O,-1%,1%,.,.,-89*
SMILES,12-hLO inh,IMPase Li inh,15-hLO-2 inh,IMPase cell inh,PNC assembly inh
CCOC(=O)c1cc(-c2ccccc2)sc1NC(=O)COC(=O)c1cccc(S(N)(=O)=O)c1,.,2%,.,.,.
Cn1nc(-c2ccc(OCC(=O)Nc3ccc(Cl)cc3)cc2)c2ccccc2c1=O,.,.,.,3,.
O=C(NC1CS(=O)(=O)CC1NCc1ccco1)c1ccccc1 (stereo not given),4%,-1%[38.3 µM],-2%,-1,-96*
COc1ccccc1C1C(C(=O)c2cc3ccccc3o2)=C(O)C(=O)N1CCN1CCOCC1 (stereo not given),7%,32µM*,-2%,-24,21
COc1cccc(N=CC2=C(O)CCCC2=O)c1,.,14%,.,.,.
Cc1noc(C)c1CSc1ccc2ccccc2n1,-1%,7%,.,4,-119*
O=C1CN(S(=O)(=O)c2ccc(F)cc2)CC(=O)N1CCc1ccccc1,6%,14%[38.3 µM],-5%,10,-100*
CC1=C2C(=COC(C)C2C)C(=O)C(C(=O)O)=C1O (stereo not given),-10%,5%,-23%,.,.
Oc1ccccc1NCC(O)Cn1ccc2ccccc21 (stereo not given),-26%,.,13µM*,7,10
Cc1ccc(Cc2cnc(NC(=O)CN3CCOCC3)s2)cc1Cl,3%,3%,31%,0,29
Cc1nnc(NC(=O)C2CCCCC2)s1,-2%,21%[38.3 µM],-1%,9,38
O=C(c1cccc(F)c1)N1CCC[C@@]2(CCN(Cc3nccs3)C2)C1,3%,-1%,-2%,.,.
C=CCOC(=O)N[C@H](/C(C(=O)OC)=C(\C)NCc1ccccc1)c1ccc(Br)cc1,.,34%,.,.,.
O=C(CN1C(=O)CSc2ccccc21)N1CCc2ccccc21,0%,17%[38.3 µM],0%,11,-90*
COC(=O)c1c[nH]n2c(=O)cc(C)nc12,0%,-2%[38.3 µM],10%,-6,-3
O=C(/C=C/c1ccco1)NCC1(c2ccccc2)CCCC1,-4%,10%,.,.,-109*
CCOC(=O)c1sc2nc(C)nc(SCC(=O)N(C)C3CCS(=O)(=O)C3)c2c1C (stereo not given),.,10µM*,.,.,.
CCN1CCN(S(=O)(=O)Cc2ccccc2)CC1,1%,-4%[38.3 µM],12%[2.29 µM],2,12
Cn1c(Cc2csc(N)n2)nnc1SCC(=O)NCc1ccccc1,-1%,12%[38.3 µM],0%[2.29 µM],-6,-92*
CCOC(=O)C(C)Sc1nc2c(c(=O)[nH]c(=O)n2C)n1C/C=C(/C)Cl (stereo not given),-8%,8%[38.3 µM],8%,-2,14
Cc1nn(-c2ccccc2)c(C)c1/C=N/NC(=O)c1cc(-c2ccccc2)n[nH]1,4%,55%[38.3 µM],35%,19,-87*
CC(=O)N1CCC2(CC1)CN(c1ccccn1)C2,1%,1%,-2%,.,.
COc1cc2cc(C#N)c(SCC(=O)N3CCOCC3)nc2cc1OC,-1%,3%,.,3,-100*
O=C(CSc1ncccc1-c1nc2ccccc2[nH]1)N1CCN(c2ccccc2F)CC1,-11%,10µM*,8%,?,-20
CC(=O)N1CCC2(CC1)NC(=O)N(c1ccccc1)N2,.,-9%,.,.,.
